The text below walks through data of PubChem BioAssay (Tox21).

Assay [1] in a line: qHTS assay to identify small molecule antagonists of the glucocorticoid receptor (GR) signaling pathway - cell viability counter screen (AID 720693). Note: nearly all actives have a fitted effect of over 55% in size. Note: potency is the fitted concentration of half-maximal effect. Background: Quantitative high-throughput screening tests each substance at several concentrations.
The nature of assay [2]: qHTS assay for identifying genotoxic compounds that show differential cytotoxicity against isogenic chicken DT40 cell lines with known DNA damage response pathways - wild type cell line (AID 743012). Note: nearly all actives have a fitted effect of over 60% in size. Note: potency is the fitted concentration of half-maximal effect. The gist of the method: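 Wild type DT40, 300 cells/well, ~0.5 h settle at 37 C/5% CO2; compounds in DMSO added by pintool; 40 h at 37 C/5% CO2; CellTiter-Glo, 30 min RT; luminescence.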

Assay [3] in a line: qHTS assay for identifying genotoxic compounds that show differential cytotoxicity against isogenic chicken DT40 cell lines with known DNA damage response pathways - Rev3 mutant cell line (AID 743014). Note: nearly all actives have a fitted effect of over 55% in size. Note: potency is the fitted concentration of half-maximal effect.
A short description of assay [4]: qHTS assay for identifying genotoxic compounds that show differential cytotoxicity against isogenic chicken DT40 cell lines with known DNA damage response pathways - Rad54/Ku70 mutant cell line (AID 743015). Note: nearly all actives have a fitted effect of over 60% in size. Note: potency is the fitted concentration of half-maximal effect.
Assay [5] can be described thus: qHTS assay to identify small molecule antagonists of the androgen receptor (AR) signaling pathway - cell viability counter screen (AID 743033; note: nearly all actives have a fitted effect of over 45% in size; note: potency is the fitted concentration of half-maximal effect).
For assay [6], the target named is Androgen receptor (Homo sapiens) (UniProt P10275). Briefly: qHTS assay to identify small molecule agonists of the androgen receptor (AR) signaling pathway using the MDA cell line (AID 743040; note: nearly all actives have a fitted effect of over 20% in size; note: potency is the fitted concentration of half-maximal effect). In a few lines:
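After a 5 h incubation at 37C and 0% CO2, MDA-kb2 reporter cells were dosed with compounds in DMSO and kept 16 h under the same conditions. Luciferase activity was then read as luminescence with ONE-Glo.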

Assay [7] is described as follows: qHTS assay to identify small molecule antagonists of the androgen receptor (AR) signaling pathway using the MDA cell line - cell viability counter screen (AID 743041; note: nearly all actives have a fitted effect of over 45% in size; note: potency is the fitted concentration of half-maximal effect). In a few lines:
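R1881-driven MDA-kb2 AR-luc cells, 3,000/well, were dosed with library compounds for 16 h; cell health came from CellTiter-Fluor fluorescence in the reporter wells.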

Assay [8] deals with Androgen receptor (Homo sapiens) (UniProt P10275). Kind of assay: qHTS assay to identify small molecule antagonists of the androgen receptor (AR) signaling pathway using the MDA cell line (AID 743042; note: nearly all actives have a fitted effect of over 55% in size; note: potency is the fitted concentration of half-maximal effect). The gist of the method: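 Antagonist mode: compounds plus R1881 agonist added to MDA-kb2 AR-luc cells, incubated 16 h at 37C. Luciferase reporter luminescence quantified, with multiplexed CellTiter-Fluor readout for cell viability.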
Sequence of Androgen receptor (Homo sapiens) (P10275 whole entry, looked up): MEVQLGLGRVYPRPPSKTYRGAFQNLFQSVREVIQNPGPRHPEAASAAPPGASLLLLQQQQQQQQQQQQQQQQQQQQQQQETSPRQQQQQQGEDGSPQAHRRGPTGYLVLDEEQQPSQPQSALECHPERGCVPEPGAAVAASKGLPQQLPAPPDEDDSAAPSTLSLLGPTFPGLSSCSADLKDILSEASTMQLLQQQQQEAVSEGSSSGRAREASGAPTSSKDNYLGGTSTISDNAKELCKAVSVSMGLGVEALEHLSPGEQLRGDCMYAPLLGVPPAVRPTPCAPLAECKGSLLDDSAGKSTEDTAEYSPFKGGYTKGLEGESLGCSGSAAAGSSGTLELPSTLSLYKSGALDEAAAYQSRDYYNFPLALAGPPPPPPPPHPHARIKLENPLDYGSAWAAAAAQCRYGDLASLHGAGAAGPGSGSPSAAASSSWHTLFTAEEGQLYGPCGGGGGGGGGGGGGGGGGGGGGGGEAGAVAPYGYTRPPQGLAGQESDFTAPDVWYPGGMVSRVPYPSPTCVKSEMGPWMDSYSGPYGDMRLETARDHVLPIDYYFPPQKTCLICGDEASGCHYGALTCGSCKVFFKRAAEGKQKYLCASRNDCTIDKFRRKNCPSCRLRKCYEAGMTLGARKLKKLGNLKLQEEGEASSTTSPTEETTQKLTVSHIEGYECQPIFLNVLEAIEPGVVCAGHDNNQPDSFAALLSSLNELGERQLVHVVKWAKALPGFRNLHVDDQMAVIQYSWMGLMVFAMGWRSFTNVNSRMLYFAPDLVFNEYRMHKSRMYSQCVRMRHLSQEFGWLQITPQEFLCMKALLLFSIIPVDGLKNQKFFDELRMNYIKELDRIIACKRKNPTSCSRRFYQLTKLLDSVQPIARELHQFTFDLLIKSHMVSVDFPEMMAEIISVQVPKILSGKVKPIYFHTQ

A short description of assay [9]: qHTS assay to identify small molecule antagonists of the thyroid receptor (TR) signaling pathway - cell viability counter screen (AID 743064). Note: nearly all actives have a fitted effect of over 50% in size. Note: potency is the fitted concentration of half-maximal effect. In a few lines:
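CellTiter-Fluor readout, 30 min at 37 °C/5% CO2, following 23.5 h incubation of GH3.TRE-Luc cells with test compound and 1 nM T3 (final).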

A short description of assay [10]: qHTS assay to identify small molecule antagonists of the thyroid receptor (TR) signaling pathway (AID 743065). Note: nearly all actives have a fitted effect of over 55% in size. Note: potency is the fitted concentration of half-maximal effect. The gist of the method:
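Antagonism measured as loss of luciferase signal in GH3 cells stably carrying a TRE-luciferase reporter, co-treated with compound and T3 (1 nM final) for 23.5 h at 37 C. Viability was read in the same well by CellTiter-Fluor.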

The subject of assay [11] is thyroid hormone receptor (rat, GH3 cells). Briefly: qHTS assay to identify small molecule agonists of the thyroid receptor (TR) signaling pathway (AID 743066; calls by dose curve).
The nature of assay [12]: qHTS assay to identify small molecule antagonists of the estrogen receptor alpha (ER-alpha) signaling pathway - cell viability counter screen (AID 743074; calls by dose curve;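 note: HEK293 cells carrying ER-alpha-UAS-bla reporter stimulated with 17beta-estradiol; nearly all actives have a fitted effect of over 45% in size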; note: potency is the fitted concentration of half-maximal effect).
The target in assay [13] is Estrogen receptor (Homo sapiens) (UniProt P03372). Kind of assay: qHTS assay to identify small molecule agonists of the estrogen receptor alpha (ER-alpha) signaling pathway (AID 743075; calls by dose curve; note: potency is the fitted concentration of half-maximal effect).
Sequence of Estrogen receptor (Homo sapiens) (P03372 whole entry, looked up): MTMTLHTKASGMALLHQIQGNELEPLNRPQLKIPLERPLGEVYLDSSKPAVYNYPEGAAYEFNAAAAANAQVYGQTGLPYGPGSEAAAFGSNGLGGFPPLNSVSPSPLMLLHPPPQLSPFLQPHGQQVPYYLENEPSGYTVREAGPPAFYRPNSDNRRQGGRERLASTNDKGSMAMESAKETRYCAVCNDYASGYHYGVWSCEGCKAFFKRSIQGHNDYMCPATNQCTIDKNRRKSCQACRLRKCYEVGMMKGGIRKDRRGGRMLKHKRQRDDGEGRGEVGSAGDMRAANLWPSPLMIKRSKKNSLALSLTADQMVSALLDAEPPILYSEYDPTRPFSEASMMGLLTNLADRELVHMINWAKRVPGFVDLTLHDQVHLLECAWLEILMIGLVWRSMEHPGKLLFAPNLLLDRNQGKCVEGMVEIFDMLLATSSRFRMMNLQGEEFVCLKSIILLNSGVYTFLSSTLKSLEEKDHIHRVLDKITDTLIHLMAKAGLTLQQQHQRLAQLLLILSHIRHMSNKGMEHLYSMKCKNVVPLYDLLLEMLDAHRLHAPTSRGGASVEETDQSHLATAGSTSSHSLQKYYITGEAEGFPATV
Assay [14] can be described thus: qHTS assay to identify small molecule antagonists of the estrogen receptor alpha (ER-alpha) signaling pathway using the BG1 cell line - cell viability counter screen (AID 743081).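 Note: compound given together with 17beta-estradiol as the ER stimulus; nearly all actives have a fitted effect of over 45% in size.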 Note: potency is the fitted concentration of half-maximal effect.
In assay [15] the target is Aromatase (Homo sapiens) (UniProt P11511). Briefly: qHTS assay to identify aromatase inhibitors (AID 743083). Note: nearly all actives have a fitted effect of over 55% in size. Note: potency is the fitted concentration of half-maximal effect.
Sequence of Aromatase (Homo sapiens) (P11511 whole entry, looked up): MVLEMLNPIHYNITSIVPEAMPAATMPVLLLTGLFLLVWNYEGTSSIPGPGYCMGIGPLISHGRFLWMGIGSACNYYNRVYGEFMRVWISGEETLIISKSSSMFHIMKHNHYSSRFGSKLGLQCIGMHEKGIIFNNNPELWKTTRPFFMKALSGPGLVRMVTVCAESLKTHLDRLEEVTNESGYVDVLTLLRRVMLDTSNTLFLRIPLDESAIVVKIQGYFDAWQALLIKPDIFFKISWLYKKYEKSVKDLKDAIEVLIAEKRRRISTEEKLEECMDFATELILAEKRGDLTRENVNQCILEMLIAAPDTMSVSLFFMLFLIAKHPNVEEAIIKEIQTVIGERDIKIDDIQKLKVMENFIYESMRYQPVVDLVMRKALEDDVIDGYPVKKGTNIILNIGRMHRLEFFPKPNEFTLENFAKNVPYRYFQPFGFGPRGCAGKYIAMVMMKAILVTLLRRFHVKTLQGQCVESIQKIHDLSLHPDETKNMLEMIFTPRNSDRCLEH
The target in assay [16] is Estrogen receptor (Homo sapiens) (UniProt P03372). Briefly: qHTS assay to identify small molecule antagonists of the estrogen receptor alpha (ER-alpha) signaling pathway (AID 743069; active = well fitted curve in the direction sought with a large enough effect in the signal ratio in the repeat runs, not every such curve was filed as active; inconclusive = weak or mixed curves, or effect the other way; inactive = no such curve, though single readings can be large or run the other way; the % refers to the signal ratio; note: potency is the fitted concentration of half-maximal effect). In a few lines: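 Compound effects are measured against 17beta-estradiol stimulation in HEK293 cells with a UAS-controlled beta-lactamase reporter for ER-alpha. Exposure lasts 18 hr at 37C; LiveBLAzer B/G FRET substrate follows for 2 hr at room temperature.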

The target is the same in assay [17]. Kind of assay: qHTS assay to identify small molecule agonists of the estrogen receptor alpha (ER-alpha) signaling pathway using the BG1 cell line (AID 743079). Note: nearly all actives have a fitted effect of over 20% in size.
Assay [18] in a line: qHTS assay to identify small molecule antagonists of the estrogen receptor alpha (ER-alpha) signaling pathway using the BG1 cell line (AID 743080; calls by dose curve;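 note: BG1 cells stimulated with 17beta-estradiol alongside compound; series mostly up to about 70 µM; nearly all actives have a fitted effect of over 25% in size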). In a few lines:
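Readout is ONE-Glo luminescence, taken 30 min at room temperature after reagent addition, preceded by a CellTiter-Fluor viability read; BG1-Luc-4E2 cells had received compound and 17beta-estradiol for 21.5 h at 37 C.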

Assay [19] deals with Androgen receptor (Homo sapiens) (UniProt P10275). Briefly: qHTS assay to identify small molecule antagonists of the androgen receptor (AR) signaling pathway (AID 743035; active = well fitted inhibition curve with a large enough effect in the signal ratio in the repeat runs, not every such curve was filed as active; inconclusive = weak or mixed curves, or effect the other way; inactive = no such curve, though single readings can be large or run the other way; the % refers to the signal ratio; note: potency is the fitted concentration of half-maximal effect). The gist of the method:
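Fluorescence from a beta-lactamase FRET substrate (LiveBLAzer B/G, 2 h, room temperature) measured inhibition of R1881-stimulated signaling in GeneBLAzer AR-UAS-bla HEK293 cells exposed to compound for 16 h at 37C.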

Assay [20] has the same target. Kind of assay: qHTS assay to identify small molecule agonists of the androgen receptor (AR) signaling pathway (AID 743036; active = well fitted activation curve with a large enough effect in the signal ratio in the repeat runs, with a control signal flat, not every such curve was filed as active; inconclusive = weak or mixed curves, or effect the other way; inactive = no such curve, though single readings can be large or run the other way; the % refers to the signal ratio; note: potency is the fitted concentration of half-maximal effect). In a few lines: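 Following a 4 h settling period, AR-UAS-bla HEK293 cells were dosed with compounds for 16 h at 37C. A 2 h room-temperature incubation with LiveBLAzer B/G FRET substrate preceded the fluorescence measurement.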

“And” between values parts separate entries of the source, which are not always exact repeats. Equal values may be shown once. A structure can be active in one record and inactive in another. The source made the active and inactive calls. Unless noted, calls come from the whole dose curve; as a rule, active = well fitted curve in the direction sought with a large enough effect in the repeat runs; inconclusive = weak or mixed curves; inactive = no such curve, though single readings can be large; an effect the other way counts as inactive or inconclusive.

On to `C[C@@H]1CC[C@@]2(OC1)O[C@H]1[C@@H](O)[C@H]3[C@@H]4CC[C@H]5C[C@@H](O[C@@H]6O[C@H](CO)[C@H](O[C@@H]7O[C@H](CO)[C@@H](O)[C@H](O[C@@H]8OC[C@@H](O)[C@H](O)[C@H]8O)[C@H]7O[C@@H]7O[C@H](CO)[C@@H](O)[C@H](O[C@@H]8O[C@H](CO)[C@@H](O)[C@H](O)[C@H]8O)[C@H]7O)[C@H](O)[C@H]6O)[C@H](O)C[C@]5(C)[C@H]4CC[C@]3(C)[C@H]1[C@@H]2C`, for which the Potency in assay [1] was 16.4 µM (active); in assay [2], 16.3 µM (active); in assay [3], 4.09 µM (active); in [4] it was 2.05 µM (active); in assay [5], 2.32 µM (active); in assay [7] it was 25.8 µM (active). The Potency in assay [8] is 8.17 µM (active); in assay [9] it was 2.05 µM (active); in assay [10] it was 2.58 µM (active); in assay [12] it was 10.4 µM (active); in [13], 41.3 µM [inconclusive] (active); in [14], 64.9 µM (active). Besides, in [15], the Potency was 9.16 µM (active). Besides, the Potency entry in [6] was “inactive”. In assay [11], the result was inactive.
As for `CCCCCCCCCCCCCN1CC(C)OC(C)C1` (stereo not drawn), the Potency entry in assay [1], in [5], in assay [7], in assay [9], in assay [10] and in assay [16] was “inactive” each time. In addition, the Potency result in assay [12], in assay [13], in assay [17], in assay [18], in assay [14] and in assay [15] was “inactive” each time. For the same compound, the figures for the Potency in [2], in assay [3] and in [4] were 54.5 µM (active), 27.3 µM (active) and 30.6 µM (active), respectively. Moreover, the compound was classed as inactive in [11].
With `CC(C)[C@H](C(=O)OC(C#N)c1cccc(Oc2ccccc2)c1)c1ccc(OC(F)F)cc1` (stereo partly drawn), the Potency entry in assay [1], in assay [5], in [7], in assay [9], in assay [12] and in assay [14] was “inactive” in each case. Moreover, the Potency in assay [2] was 24.3 µM (active); in [3], 34.4 µM (active); in assay [4] it was 27.3 µM (active); in assay [10], 54.5 µM (active). Moreover, the compound was called inactive in assay [11].
As for `N#CCCSCCC#N`, the Potency result in assay [1], in assay [2], in assay [3], in [4], in assay [5] and in assay [19] was “inactive” throughout. Further, the Potency entry in assay [6], in assay [7], in assay [8], in [9], in assay [10] and in assay [16] was “inactive” throughout. The Potency result in assay [12], in [13], in [18], in assay [14] and in [15] was “inactive” throughout. Further, the compound was classed as inactive in assay [11].
Turning to `ClC1=C(Cl)C2(Cl)C3C(Cl)C=CC3C1(Cl)C2(Cl)Cl` (stereo not drawn), the Potency entry in assay [1], in assay [5], in assay [7], in assay [16], in [13] and in [17] was “inactive” in each case. In addition, the Potency entry in assay [18] and in assay [14] was “inactive” each time. Further, the Potency entry in assay [2] is “inactive and 48.6 µM (active)”; in [3], 30.6 µM (active); in assay [4], 68.6 µM (active); in assay [9], 30.8 µM (active) and 54.5 µM (active); in assay [10], 43.5 µM (active) and 54.5 µM (active); in [15], 68.6 µM (active). In addition, the outcome in [11] was inactive.
As for `Cc1cc(C(C)(C)c2cc(C)c(O)c(C)c2)cc(C)c1O`, the Potency was 42.2 µM (active) in assay [1]; 52.7 µM (active) in assay [2]; 26.4 µM (active) in assay [3]; 26.4 µM (active) in assay [4]; 26.6 µM (active) in [5]; 29.6 µM (active) in assay [8]. The Potency in [9] is 23.5 µM (active); in assay [10], 11.8 µM (active); in assay [15], 16.7 µM (active). The Potency entry in assay [6], in assay [7] and in assay [14] was “inactive” each time. In addition, the outcome in assay [11] was inactive.
In the case of `CCOC(=O)CC(=O)CCl`, the Potency entry in assay [1], in [5], in [6], in [7], in assay [8] and in assay [12] was “inactive” in each case. Besides, the Potency result in assay [13], in [17] and in assay [14] was “inactive” throughout. Moreover, the Potency was 61.1 µM (active) in [2]; 19.3 µM (active) in [3]; 24.3 µM (active) in assay [4]; 61.1 µM (active) in [9]; 61.1 µM (active) in [10]; 30.6 µM (active) in [15]. The compound was called inactive in assay [11].
As to `FC(Cl)(Cl)Cl`, the Potency entry in [1], in assay [2], in [3], in assay [4], in [5] and in assay [19] was “inactive” each time. Further, the Potency entry in assay [7], in assay [8], in assay [9], in assay [10], in assay [12] and in [14] was “inactive” in each case. In addition, in assay [15], the Potency result was “inactive”. Besides, the Potency in assay [20] is 12.3 µM (active); in assay [6], 1.36 µM (active). In addition, the call in assay [11] was inactive.
Consider `CCCCCCCCCCCCCCCCCCn1cc[n+](C)c1`, for which the Potency is 24.4 µM (active) in assay [1]; 1.21 µM (active) in assay [2]; 0.963 µM (active) in [3]; 2.16 µM (active) in assay [4]; 13.7 µM (active) in [5]; 3.87 µM (active) in assay [19]. Also, the Potency in assay [8] is 7.65 µM (active); in assay [9], 12.1 µM (active); in [10], 5.42 µM (active); in assay [16] it was 9.72 µM [inconclusive] (active); in [12], 38.7 µM (active); in [14], 30.5 µM (active). For the same compound, the Potency in assay [15] was 3.83 µM (active). Besides, the Potency result in assay [6] and in assay [13] was “inactive” throughout.
Turning to `COc1ccc(/C(=C/C(=O)N2CCOCC2)c2ccc(Cl)cc2)cc1OC`, the Potency result in [1], in assay [5], in assay [19], in [20], in [6] and in assay [7] was “inactive” each time. Further, the Potency result in assay [9], in [10], in assay [12], in [14] and in assay [15] was “inactive” each time. Moreover, the Potency in [2] was 24.3 µM (active); in [3], 30.6 µM (active); in assay [4], 30.6 µM (active); in assay [8], 30.6 µM (active). Besides, the call in [11] was inactive.
`CCCN(CCC)c1c([N+](=O)[O-])cc(S(N)(=O)=O)cc1[N+](=O)[O-]`: the Potency in assay [1] is 58.6 µM (active); in [2], 2.06 µM (active); in assay [3], 16.9 µM (active); in assay [4], 22.1 µM (active); in assay [5] it was 20.8 µM (active); in assay [7], 51.8 µM (active). Besides, the Potency was 48.7 µM (active) in assay [9], 30.6 µM (active) in assay [10], 26.2 µM (active) in assay [12] and 33.1 µM (active) in [15]. Moreover, the compound was called inactive in assay [11]. Moreover, the Potency entry in assay [13] was “inactive”.
